Screens (PubChem)
HCMV antiviral – inhibitors of human cytomegalovirus; HFF cells, HCMV-luciferase reporter, 72 h; stronger effect = lower value; activity change, negative = inhibition, % at 57.5 µM; 4.5% of 410,000 active; AID 1259415; in the data active = activity change below about -60%; inconclusive = no clear call, values can overlap the other calls; inactive = above about -39%
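Two-dose cell screen: HFF monolayers treated with compounds and infected with luciferase-expressing HCMV at 1 PFU/cell, 72 h at 37C, then lysed for luciferase measurement.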
TbPYK inhibitor – blocks Trypanosoma brucei pyruvate kinase; 0.12% of 410,000 active; Potency, µM (top dose mostly 76.8 µM), inactives show at the highest dose activity, negative = inhibition, hits mostly inhibitors; TbPYK enzyme, Kinase-Glo Plus ATP luminescence, 45 min; AID 624173; Q57TT1; also: potency is read from the fitted curve at half-maximal effect; nearly all actives have a fitted effect of over 50% in size
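Luminescent Kinase-Glo Plus end-point after 45 min room-temperature reaction of T. brucei pyruvate kinase started with 130 uM ADP (final). Buffer TEA 50 mM pH 7.2 with KCl, MgCl2, BSA, Tween-20; titration-based qHTS with fitted concentration-effect curves.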
RE007 growth inh – less growth of the S. pombe RE007 Vpr strain | AID 651644 | 0.21% of 360,000 active | Potency, µM (highest dose often 92.2 µM), for the others: at the highest dose activity change, negative = less growth, actives largely listed as inhibitors | S. pombe RE007 Vpr strain, BacTiter-Glo ATP luminescence, 24 h; active = well fitted falling curve with a large enough effect; inconclusive = small, poorly fitted or top-dose-only effect; inactive = no such curve, though single readings can be large or run the other way; also: potency is read from the fitted curve at half-maximal effect; nearly all actives have a fitted effect of over 50% in size
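Fission yeast RE007 carrying one integrated HIV-1 vpr copy, seeded at OD 0.01 in PMG+AL medium with 23 nL pinned compound. Grown 24 h at 30 degrees; viability read by BacTiter-Glo luminescence after 5 min.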
Sm TGR block – blocks Schistosoma mansoni thioredoxin glutathione reductase; Q962Y6; Potency, µM (doses to about 114 µM), without a hit: at the top dose activity change, negative = inhibition, usual class: inhibitors; purified TGR, DTNB reduction, TNB absorbance 405 nm; 3% of 360,000 active; also: potency is read from the fitted curve at half-maximal effect; nearly all actives have a fitted effect of over 60% in size
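TGR 20 nM + NADPH 100 uM (dispensed conc.), cpd preinc 15 min RT; start with NADPH (500 uM addition) then DTNB (15 mM addition). Kinetic TNB absorbance, 405 nm filter. Four-parameter Hill fit across titration.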
FMDV inh – foot and mouth disease virus antiviral activity; AID 1159524; 1.2% of 410,000 active; Potency, µM (top dose mostly 57.9 µM), inactives show at the highest dose activity change, negative = inhibition, hits mostly inhibitors; FMDV antiviral cell-based qHTS; calls by dose curve; tested in HEK293T cells; also: read-out not given here; potency is read from the fitted curve at half-maximal effect; nearly all actives have a fitted effect of over 45% in size
Giardia FBPA inh – blocks Giardia fructose-bisphosphate aldolase activity. purified Giardia FBPA. Potency, µM (doses to about 59.6 µM), for the others: at the highest dose activity, negative = inhibition, most hits filed as inhibitors. AID 2451. 0.71% of 290,000 active; also: potency is read from the fitted curve at half-maximal effect; nearly all actives have a fitted effect of over 55% in size
Target sequence (A8B2U2 whole entry, looked up): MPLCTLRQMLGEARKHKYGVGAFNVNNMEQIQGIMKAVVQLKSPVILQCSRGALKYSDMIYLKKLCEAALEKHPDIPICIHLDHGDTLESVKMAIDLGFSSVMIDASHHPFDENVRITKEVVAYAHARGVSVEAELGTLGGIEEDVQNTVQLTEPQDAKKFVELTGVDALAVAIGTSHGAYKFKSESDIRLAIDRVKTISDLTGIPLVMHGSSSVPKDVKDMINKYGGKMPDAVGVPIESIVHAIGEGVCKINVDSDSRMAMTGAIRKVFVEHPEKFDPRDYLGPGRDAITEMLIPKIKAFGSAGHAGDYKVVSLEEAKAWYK
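Giardia FBPA (40 nM reagent) was preincubated 10 min at RT with compound (up to 57.5 uM final), then substrate plus GAPDH/TPI/NAD/arsenate coupling system with diaphorase/resazurin was added; resorufin fluorescence (525/598 nm) was read after 20 min.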
Active calls of the source: *; ? = inconclusive; . = no result shown; [ ] = remark or other dose. In the library only some 7.7% were active in any assay of this set; here they are far more common. Unless noted, calls follow the shape of the dose curve; as a rule, active = well fitted curve in the direction sought with a large enough effect; inconclusive = small, poorly fitted or top-dose-only effect, or another doubt; inactive = no such curve, though single readings can be large; an effect the other way counts as inactive or inconclusive. % is scaled to controls: 0 for no effect and ±100 for the full control effect.

SMILES	HCMV antiviral	TbPYK inhibitor	RE007 growth inh	Sm TGR block	FMDV inh	Giardia FBPA inh
FC(F)(F)c1nc2ccccc2n2c(-c3ccc(Cl)cc3)nnc12	-106*	-8%	-2%	5%	?	6%
CCOC(=O)c1ccc(CN(Cc2ccc(Cl)cc2Cl)S(=O)(=O)c2ccc(F)c(C)c2)cc1	?	4%	.	-2%	-7%	.
CCCc1c(-c2ccc(F)cc2)ncn1CCc1ccccc1OC	-40	-1%	?	.	?	.
CC(=O)Nc1cccc(Nc2cc3c(cn2)cc(-c2cnn(C)c2)n3Cc2ccccc2)c1	-32	.	.	.	.	.
O=C(/C=C/c1ccco1)Nc1scc(-c2ccccc2)c1C(=O)O	15	-16%	?	8.9µM*	?	?
Cn1nnnc1Sc1ncnc2scc(-c3cccc(Br)c3)c12	-18	-1%	.	.	-96%	.
C=CCn1c(SCC(=O)c2ccccc2)nnc1-c1cc2ccccc2o1	?	-13%	22%	-20%	40µM*	-5%
COc1ccc(Cl)cc1N=C1NC(=O)CC(C(=O)Nc2ccccc2C(F)(F)F)S1 (configuration not stated)	11	0%	.	-8%	-18%	.
O=[N+]([O-])c1cc(/C=N/O)ccc1SCc1ccccc1	-66*	-1%	-9%	8%	7%	1%
CCNC(=O)CC1C(=O)N(c2ccc(C)cc2)C(=O)N1Cc1ccc(C)cc1 (configuration not stated)	-22	-3%	.	3%	4%	.
CCOC(=O)C1=CCN(S(=O)(=O)c2ccc(Cl)cc2)C1c1ccc(Cl)c(Cl)c1 (configuration not stated)	-39	.	.	.	.	.
CCCCN(C(=O)NC(=O)C1=C(N2CCOCC2)/C(=C/c2ccccc2)CC1)S(C)(=O)=O	17	-4%	-28%	3%[11.4 µM]	.	0%
O=C(C1=C[C@H](c2csc3ccccc23)C[C@H](OCc2ccc(CO)cc2)O1)N1CCN(Cc2ccccc2)CC1	?	2%	-3%	14µM*	0%	-17%
O=C(NCc1ccccc1Cl)[C@@H]1[C@@H](CO)[C@@H]2Cn3c(cccc3=O)[C@@H]2N1C(=O)C1CCC1	3	.	.	.	.	.
O=C(O)/C=C/C(=O)N(CC1CCCO1)C1CC(=O)N(c2c(Cl)cccc2Cl)C1=O (configuration not stated)	-5	3%	-14%	40µM*	-12%	-1%
CCn1nc(C)c2c(-c3ccccc3)cc(=O)n(C(C)C(=O)NCCc3ccc(Cl)cc3)c21 (configuration not stated)	-11	-6%	.	0%	-4%	.
Cn1nnnc1Sc1ncnc2scc(-c3cccc4c3sc3ccccc34)c12	-92*	0%	.	.	28µM*	.
COc1ccc(N(C)S(=O)(=O)c2cccc(C(=O)NC3CCC(C)CC3)c2)cc1 (configuration not stated)	-62*	1%	-12%	13%	-19%	-11%
Cc1cc(C)c(C(=O)CSC2=NC(N)=C(C#N)C3(CCCCC3)C2C(N)=O)cc1C (configuration not stated)	-67*	-38%	8%	-21%	?	-7%
COc1ccccc1NC(=O)CSc1sc2c(O)cc(=O)[nH]c2c1C#N	40	-13%	-3%	14µM*	-1%	-19%
CS(=O)(=O)Nc1ccccc1C(=O)Nc1ccccc1Cl	33	-1%	-17%	-10%	-3%	5%
CCCCn1c(O)c(/C=N/N2CCCCC2c2cccnc2)c(=O)[nH]c1=S (configuration not stated)	-7	10%	-15%	-1%	-16%	-4%
CC(=O)N(Cc1ccc2c(c1)OCO2)Cc1cc2ccc(C)cc2nc1-c1cccc(C)c1	.	.	.	.	-3%	.
CC(C=NN=C1C(=O)Nc2ccccc21)=Cc1ccccc1	12	.	.	.	.	.
Cc1cccc(NC(=O)CSc2nc(=O)n(CCN3CCOCC3)c3c2CCC3)c1C	-36	-3%	.	9%	-16%	.
SMILES	HCMV antiviral	TbPYK inhibitor	RE007 growth inh	Sm TGR block	FMDV inh	Giardia FBPA inh
Cc1ccc2oc(-c3ccc(C)c(NC(=O)/C=C/c4ccc(Cl)cc4)c3)nc2c1	109	3%	.	-12%	72%	.
COc1ccc(NC(=O)c2cc(-c3ccccc3)nc3c2cnn3C(C)C)cc1	-34	-13%	4%	7%	40µM*	.
Cc1cc(=O)n2c(sc3ccccc32)c1C#N	-91*	-2%	2%	-14%	0%	5%
COc1cccc(C2C(C(=O)c3cc4cccc(OC)c4o3)=C(O)C(=O)N2c2cc(C)on2)c1OC (configuration not stated)	-26	1%	-3%	-24%	?	23%
CCCCCCCCCCCCCCCCCC(=O)[O][Al]	.	0%	.	.	.	.
COc1ccc(NC(=O)Cc2ccc(Cl)c(Cl)c2)cn1	1	5%	1%	7%	3%	-4%
Cc1cc(C(=O)NCCN2Cc3ccccc3OC(c3ccccc3F)C2)no1 (configuration not stated)	.	.	.	.	-6%	.
CCOc1ccc(-c2nc(C#N)c(N3CCN(C)CC3)o2)cc1	-61*	-6%	-1%	1%	-2%	3%
CCCn1c(C)cc(C(=O)CN2C(=O)c3ccccc3S2(=O)=O)c1C	-86*	3%	5%	.	?	.
NC(=O)C1CCCNC1 (configuration not stated)	-30	2%	0%	28µM*	0%	7%
C=CCSSSCC=C	.	3%	.	.	-6%	0%
O=C(O)/C=C/C(=O)Nc1ccccc1SC(F)(F)F	-1	-5%	-22%	8.9µM*	-17%	7%
CC12CCC(C(=O)Nc3ccc(Cl)cc3)([C@H](Br)C1=O)C2(C)C (some centres not stated)	-61*	3%	-3%	7%	-27%	-9%
COC(=O)c1ccc(C(NC(=O)OCc2ccccc2)/C(C)=C/[C@@H](C)C(=O)NCCc2c[nH]c3ccc(OC)cc23)cc1 (some centres not stated)	.	.	.	.	.	-2%
CC(=O)c1c(NCCc2ccccc2)nc(=S)n(-c2ccccc2)c1C	-101*	4%	-17%	-3%	?	-1%
COc1cc(CN(C(=O)c2cccc(C)c2)c2ccccn2)cc(OC)c1OC	-10	-5%	.	-1%	-24%	.
COc1cc(/C=C2/C(=O)ON=C2c2ccccc2)ccc1O	2	-25%	-11%	25µM*	?	-3%
